These results are taken from PubChem BioAssay (NCATS).

Test [1] deals with Transient receptor potential cation channel subfamily V member 1 (Homo sapiens) (UniProt Q8NER1). Kind of test: HTS Assay for Compounds that Act as Enhancers of the Vanilloid Receptor 1 (AID 488979). Further: 0% is about no effect. In short, it runs like this:
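Calcium influx kinetics via Fluo-8 (480/520 nm) in TRPV1-expressing cells, 2000/well cultured overnight at 35.5C. Compound-alone read 3 min (agonist phase), followed by EC20 capsaicin challenge for 2 min (enhancer phase).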

Test [2] addresses Thyrotropin receptor (Homo sapiens) (UniProt P16473). In words: qHTS Assay for Antagonists of the Thyroid Stimulating Hormone Receptor (AID 488980). Further: series mostly up to about 58 µM; 0% is about no effect. The essentials:
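TSHR-HEK293 cells; 70 uM RO 20-1724 PDE inhibitor; compound + EC80 TSH (4 nM final); anti-cAMP cryptate antibody/cAMP-d2 in lysis buffer, 30 min RT; HTRF 665/620 nm read.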
Background: qHTS replaces the single test concentration by a dilution series.

The target of test [3] is D(1A) dopamine receptor (Homo sapiens) (UniProt P21728). Kind of test: HTS Assay for Allosteric Agonists of the Human D1 Dopamine Receptor: Primary Screen for Agonists (AID 488981). Further: 0% is about no effect. The essentials: (§1)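 Calcium flux in an inducible, force-coupled HEK293 Trex D1 line (overnight at 30 C): agonist mode is the 180 s kinetic read after compound; potentiator mode is the following 180 s read after dopamine at EC20.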

For test [4] the target is unchanged. In words: HTS Assay for Allosteric Agonists of the Human D1 Dopamine Receptor: Primary Screen for Potentiators (AID 488982). Further: 0% is about no effect. The essentials:
as §1

For test [5] the target is unchanged. In words: HTS Assay for Allosteric Agonists of the Human D1 Dopamine Receptor: Primary Screen for Antagonists (AID 488983).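 Further: calcium flux response to an EC80 dopamine challenge measured with no-wash dye; on the % scale 0 is the no-effect control and ±100 the full control effect; nearly all actives have a fitted effect of over 65% in size.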 In short, it runs like this: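 Screening of inducible HEK293 T-REx D1 cells: compound first, EC80 dopamine 180 s later, each phase read kinetically for calcium over 180 s.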
Test [6] can be described thus: Validation screen for small molecules that induce genotoxicity in human embryonic kidney (HEK293T) cells expressing luciferase-tagged ELG1 (AID 493106). Further: 0% is about no effect. In short, it runs like this: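 Reporter-gene quantitative HTS in HEK293T cells carrying luciferase-tagged ELG1, whose level climbs under genotoxic stress. Compound exposure lasts 16 hr at 37 °C before luciferase detection.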

Test [7] deals with ATPase family AAA domain-containing protein 5 (Homo sapiens) (UniProt Q96QE3). Kind of test: Validation screen for small molecules that inhibit ELG1-dependent DNA repair in human embryonic kidney (HEK293T) cells expressing luciferase-tagged ELG1 (AID 493107).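 Further: cells co-treated with the DNA-damaging agent 5-fluorouridine alongside compound; series mostly up to about 46 µM; on the % scale 0 is the no-effect control and ±100 the full control effect; inhibitors lower the ELG1-luciferase luminescence signal; nearly all actives have a fitted effect of over 70% in size.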 In short, it runs like this:
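Quantitative HTS in HEK293T cells carrying luciferase-tagged ELG1, stimulated with 5-fluorouridine alongside compound for 16 hr. Loss of luciferase signal marks inhibition of ELG1 response.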

The target of test [8] is Thyrotropin-releasing hormone receptor (Homo sapiens) (UniProt P34981). In words: qHTS for Small Molecule Agonists and Allosteric Enhancers of Human TRH Receptor: Validation Screen for Agonists (AID 493127;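 active means calcium activation more than 3 SD above the typical response in the agonist read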;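 further: intracellular calcium rise by fluo-8 fluorescence before TRH EC20 addition; 0% is about no effect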). To be noted: TRH receptor agonist cell assay; at 2 µM; stronger effect = higher value. In short, it runs like this: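 Gq-coupled calcium mobilization in TRHR cells after compound addition, monitored kinetically with fluo-8 dye on an FDSS reader.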

A short description of test [9]: Nrf2 qHTS screen for inhibitors: Validation (AID 493153; active means well fitted inhibition curve with a large enough effect in the main read-out, with a control signal flat, not every such curve was filed as active). The note with it: Potency: luciferase luminescence; viability change: measured here: cytotoxicity max response. The essentials: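 Dose-response validation uses reporter A549 cells with firefly luciferase under an antioxidant response element. Compounds stay on cells 18-24 h at 37°C, and luminescence indicates Nrf2-driven transcription.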

For test [10], the target named is Peptidyl-prolyl cis-trans isomerase NIMA-interacting 1 (Homo sapiens) (UniProt Q13526). Kind of test: qHTS Validation Assay to Find Inhibitors of Pin1 (AID 504536; active means well fitted inhibition curve with a large enough effect in the polarisation, with a control signal flat, not every such curve was filed as active; the % refers to the polarisation;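 further: 0% = full Pin1 enzyme wells and -100% = no-enzyme wells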). In short, it runs like this:
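Fluorescence polarization competition: compounds (titration) displace HiFluor-488-labeled Pin1-1b peptide from Pin1 (0.3 uM final) in pH 7.5 HEPES buffer with DTT, 10 min at room temperature; %Activity normalized to no-enzyme wells, curves fitted.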

For test [11], the target named is Phosphoglycerate kinase, glycosomal (Trypanosoma brucei brucei) (UniProt P07378). Kind of test: qHTS Validation Assay to Find Inhibitors of Phosphoglycerate Kinase (AID 504547).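 Further: control wells lack PGK and mark full inhibition.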 In short, it runs like this: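 Inhibition of the enzyme is judged by a Kinase-Glo Plus luminescent signal following a one-hour incubation at room temperature. Because 1,3-BPG is unstable, it is made in situ by GAPDH at 100nM final; no-PGK wells define the baseline.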

Test [12] has as its target phosphoglycerate mutase (Leishmania major) (UniProt Q4Q090). In words: qHTS Validation Assay to Find Inhibitors of Phosphoglycerate Mutase (AID 504548). Further: series mostly up to about 58 µM; on the % scale 0 is the no-effect control and ±100 the full control effect. The note with it: Potency: inhibition qHTS. The essentials:
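Lm PGAM at 1.25 nM final with substrate in 100 mM TEA pH 7.6, 5 mM MgCl2, 0.01% Tween-20; 45 min at room temperature. Kinase-GloPlus added, 10 min, end-point luminescence read.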

Test [13] has as its target Ubiquitin carboxyl-terminal hydrolase 1 (Homo sapiens) (UniProt O94782). In words: Inhibitors of USP1/UAF1: Pilot qHTS (AID 504865).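 Further: rhodamine fluorescence freed from ubiquitin-rhodamine substrate followed over time; top concentration of the series differs between compounds; on the % scale 0 is the no-effect control and ±100 the full control effect; nearly all actives have a fitted effect of over 35% in size.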 The essentials: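 1nM USP1/UAF1 + cpd, 15 min RT; start w/ Ub-Rho 150nM final; kinetic FL 480/540 nm, 6 reads q60 s. Buffer 50mM HEPES pH 7.8, 0.5mM EDTA, 1mM TCEP, 0.01% Tween-20, 0.1 mg/ml BSA.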
Test [14] in a line: qHTS for Inhibitors of ATXN expression: Validation of Cytotoxic Assay (AID 588349).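 Further: cells exposed to compound for 72 hr; on the % scale 0 is the no-effect control and ±100 the full control effect.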 In short, it runs like this: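 HEK293, compound dose series, 72 hr / 37 degrees C; viability via CellTiter Glo (intracellular ATP).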
Test [15] is described as follows: qHTS for Inhibitors of ATXN expression: Validation (AID 588378). Further: series mostly up to about 57 µM; on the % scale 0 is the no-effect control and ±100 the full control effect; nearly all actives have a fitted effect of over 75% in size. The essentials: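 Cells: HEK293-ATXN2-FFLuc, phenol-red free DMEM, 2 h attachment. Compound pin-transfer, 24 h, 37 degrees C, 5% CO2. CellTiter-Fluor 30 min, Ex405/Em525; Bright-Glo 5 min, luminescence 2 s exposure.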
Test [16] in a line: qHTS for Inhibitors of Cell Surface uPA Generation: Validation Assay (AID 493164).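 Further: RAW 264.7 macrophage cells exposed to compound for 18 h; 0% is about no effect.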 In short, it runs like this:
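RAW 264.7, 4000 cells/well, o/n plating; cpd 7-pt 1:5 dilution 2.45 nM–38.3 uM final; 18 h, 37 C/5% CO2; ATP-Lite, 5 s luminescence exposure.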

Test [17] deals with Galactokinase (Homo sapiens) (UniProt P51570). In words: qHTS Validation Assay for Inhibitors of Human Galactokinase (GALK) (AID 493189). Further: 0% is about no effect. The essentials:
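Luminescence from leftover ATP (Kinase-Glo Plus, 10 min) served as read-out after a 1 h room-temperature reaction of 5 nM GALK, 100 uM galactose and 35 uM ATP at pH8.0.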

Test [18] is described as follows: Validation screen for small molecules that induce DNA re-replication in SW480 colon adenocarcinoma cells (AID 504364). Further: 0% is about no effect. In short, it runs like this:
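Cells are treated 48 hr with test compound, stained 40 min with Hoechst at 37 C, and scanned for nuclear fluorescence; compounds inducing re-replication increase nuclei with elevated intensity.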

Each structure is given as a SMILES string. Results filed as inconclusive are left out. Active and inactive are the calls of the source. Unless noted, the call rests on the fitted dose curve; in most records, active means well fitted curve in the direction sought with a large enough effect; inconclusive means small, poorly fitted or top-dose-only effect, or another doubt; inactive means no such curve, though single readings can be large; an effect the other way counts as inactive or inconclusive.

Thyrotropin-releasing hormone receptor (Homo sapiens), sequence (P34981 whole entry, looked up): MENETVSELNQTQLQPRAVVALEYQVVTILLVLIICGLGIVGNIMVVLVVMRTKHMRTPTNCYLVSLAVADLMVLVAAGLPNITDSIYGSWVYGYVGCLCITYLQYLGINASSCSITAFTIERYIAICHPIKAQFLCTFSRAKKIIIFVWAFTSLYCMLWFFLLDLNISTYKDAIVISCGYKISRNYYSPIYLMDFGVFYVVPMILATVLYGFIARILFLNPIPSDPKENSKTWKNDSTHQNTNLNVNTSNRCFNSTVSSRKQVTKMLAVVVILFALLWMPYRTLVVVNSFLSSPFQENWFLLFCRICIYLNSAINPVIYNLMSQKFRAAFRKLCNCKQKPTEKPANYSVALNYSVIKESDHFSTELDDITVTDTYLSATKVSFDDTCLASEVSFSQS
ATPase family AAA domain-containing protein 5 (Homo sapiens), sequence (Q96QE3 whole entry, looked up, the tested form may be a part): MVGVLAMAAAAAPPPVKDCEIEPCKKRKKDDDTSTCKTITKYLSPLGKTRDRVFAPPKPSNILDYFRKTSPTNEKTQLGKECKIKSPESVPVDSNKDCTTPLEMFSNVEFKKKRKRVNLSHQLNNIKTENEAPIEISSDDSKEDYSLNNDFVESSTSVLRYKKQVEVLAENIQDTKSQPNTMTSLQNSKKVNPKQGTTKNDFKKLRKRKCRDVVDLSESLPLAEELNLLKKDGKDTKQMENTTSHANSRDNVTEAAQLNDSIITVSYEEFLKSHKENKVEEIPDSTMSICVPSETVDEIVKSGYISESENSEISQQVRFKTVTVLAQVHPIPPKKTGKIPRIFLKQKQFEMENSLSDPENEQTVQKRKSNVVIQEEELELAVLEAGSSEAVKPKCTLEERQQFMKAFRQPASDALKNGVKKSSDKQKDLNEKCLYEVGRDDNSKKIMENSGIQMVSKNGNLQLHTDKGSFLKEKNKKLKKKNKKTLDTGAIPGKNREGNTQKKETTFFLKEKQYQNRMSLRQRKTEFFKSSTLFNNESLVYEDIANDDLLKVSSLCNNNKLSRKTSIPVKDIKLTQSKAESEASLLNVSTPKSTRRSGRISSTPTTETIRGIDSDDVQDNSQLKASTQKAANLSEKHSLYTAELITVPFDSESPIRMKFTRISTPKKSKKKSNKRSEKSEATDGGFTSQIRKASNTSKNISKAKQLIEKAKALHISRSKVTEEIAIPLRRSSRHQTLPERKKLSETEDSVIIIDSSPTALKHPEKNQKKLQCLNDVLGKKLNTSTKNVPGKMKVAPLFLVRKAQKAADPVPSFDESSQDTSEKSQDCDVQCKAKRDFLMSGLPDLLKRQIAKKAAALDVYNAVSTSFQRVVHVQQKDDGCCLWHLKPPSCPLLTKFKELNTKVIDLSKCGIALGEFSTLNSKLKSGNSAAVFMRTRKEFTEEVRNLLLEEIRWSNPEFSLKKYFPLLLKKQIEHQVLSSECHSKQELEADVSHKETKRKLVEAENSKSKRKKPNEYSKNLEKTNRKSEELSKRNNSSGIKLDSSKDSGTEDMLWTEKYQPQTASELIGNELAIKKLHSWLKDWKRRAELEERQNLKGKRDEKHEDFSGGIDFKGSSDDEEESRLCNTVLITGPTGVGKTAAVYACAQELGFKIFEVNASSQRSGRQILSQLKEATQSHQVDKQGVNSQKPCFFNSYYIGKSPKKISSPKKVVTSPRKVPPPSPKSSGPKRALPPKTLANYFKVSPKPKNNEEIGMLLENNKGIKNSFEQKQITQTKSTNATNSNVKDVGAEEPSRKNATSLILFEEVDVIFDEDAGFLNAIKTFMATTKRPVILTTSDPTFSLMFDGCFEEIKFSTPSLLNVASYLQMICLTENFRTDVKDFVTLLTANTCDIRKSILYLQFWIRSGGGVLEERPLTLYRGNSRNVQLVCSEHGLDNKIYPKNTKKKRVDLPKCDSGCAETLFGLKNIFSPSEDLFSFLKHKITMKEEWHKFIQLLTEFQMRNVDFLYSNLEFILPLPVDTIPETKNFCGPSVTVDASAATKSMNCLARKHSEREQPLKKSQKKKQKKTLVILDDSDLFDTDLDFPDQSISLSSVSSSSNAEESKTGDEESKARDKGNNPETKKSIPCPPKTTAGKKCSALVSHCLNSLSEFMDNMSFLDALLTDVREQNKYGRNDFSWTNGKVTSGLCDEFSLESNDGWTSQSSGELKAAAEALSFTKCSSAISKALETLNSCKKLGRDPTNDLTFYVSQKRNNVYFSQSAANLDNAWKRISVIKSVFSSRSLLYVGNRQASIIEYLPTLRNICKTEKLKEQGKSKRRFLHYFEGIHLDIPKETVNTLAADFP
Phosphoglycerate kinase, glycosomal (Trypanosoma brucei brucei), sequence (P07378 whole entry, looked up): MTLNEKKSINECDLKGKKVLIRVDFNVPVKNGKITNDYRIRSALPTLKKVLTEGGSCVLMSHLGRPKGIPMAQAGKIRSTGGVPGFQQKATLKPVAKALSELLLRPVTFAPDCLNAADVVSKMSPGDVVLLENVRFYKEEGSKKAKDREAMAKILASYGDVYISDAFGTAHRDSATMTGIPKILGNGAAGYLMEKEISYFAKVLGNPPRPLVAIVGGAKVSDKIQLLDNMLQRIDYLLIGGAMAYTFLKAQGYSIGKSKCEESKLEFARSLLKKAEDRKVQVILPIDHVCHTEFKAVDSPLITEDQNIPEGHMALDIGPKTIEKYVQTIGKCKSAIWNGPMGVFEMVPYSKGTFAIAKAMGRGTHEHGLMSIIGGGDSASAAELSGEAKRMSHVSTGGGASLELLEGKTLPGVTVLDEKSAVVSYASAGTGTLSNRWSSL
phosphoglycerate mutase (Leishmania major), sequence (Q4Q090 1-553): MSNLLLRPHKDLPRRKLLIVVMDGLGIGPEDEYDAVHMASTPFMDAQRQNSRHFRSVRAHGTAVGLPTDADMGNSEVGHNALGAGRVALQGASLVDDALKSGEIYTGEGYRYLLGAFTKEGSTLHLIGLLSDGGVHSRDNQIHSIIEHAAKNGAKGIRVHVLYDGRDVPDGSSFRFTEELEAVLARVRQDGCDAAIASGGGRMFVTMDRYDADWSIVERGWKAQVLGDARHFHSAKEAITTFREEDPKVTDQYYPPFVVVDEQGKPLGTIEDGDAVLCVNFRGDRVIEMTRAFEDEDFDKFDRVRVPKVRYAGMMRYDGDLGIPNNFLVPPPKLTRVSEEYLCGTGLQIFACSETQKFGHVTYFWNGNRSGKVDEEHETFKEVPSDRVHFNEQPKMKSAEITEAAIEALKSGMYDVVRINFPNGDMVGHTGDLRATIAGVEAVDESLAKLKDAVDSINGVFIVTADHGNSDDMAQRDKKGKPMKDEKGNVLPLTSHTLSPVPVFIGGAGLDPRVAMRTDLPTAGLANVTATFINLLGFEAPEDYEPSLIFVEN
Galactokinase (Homo sapiens), sequence (P51570 whole entry, looked up): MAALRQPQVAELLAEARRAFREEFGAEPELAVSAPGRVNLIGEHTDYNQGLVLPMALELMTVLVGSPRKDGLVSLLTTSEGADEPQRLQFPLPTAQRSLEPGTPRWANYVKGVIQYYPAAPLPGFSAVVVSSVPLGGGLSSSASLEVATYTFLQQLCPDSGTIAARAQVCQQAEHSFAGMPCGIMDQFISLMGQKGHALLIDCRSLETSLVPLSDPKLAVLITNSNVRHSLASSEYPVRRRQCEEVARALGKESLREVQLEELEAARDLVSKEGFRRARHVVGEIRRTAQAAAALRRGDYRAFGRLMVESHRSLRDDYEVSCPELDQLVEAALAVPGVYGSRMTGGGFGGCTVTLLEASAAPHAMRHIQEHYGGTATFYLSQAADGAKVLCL
Transient receptor potential cation channel subfamily V member 1 (Homo sapiens), sequence (Q8NER1 whole entry, looked up): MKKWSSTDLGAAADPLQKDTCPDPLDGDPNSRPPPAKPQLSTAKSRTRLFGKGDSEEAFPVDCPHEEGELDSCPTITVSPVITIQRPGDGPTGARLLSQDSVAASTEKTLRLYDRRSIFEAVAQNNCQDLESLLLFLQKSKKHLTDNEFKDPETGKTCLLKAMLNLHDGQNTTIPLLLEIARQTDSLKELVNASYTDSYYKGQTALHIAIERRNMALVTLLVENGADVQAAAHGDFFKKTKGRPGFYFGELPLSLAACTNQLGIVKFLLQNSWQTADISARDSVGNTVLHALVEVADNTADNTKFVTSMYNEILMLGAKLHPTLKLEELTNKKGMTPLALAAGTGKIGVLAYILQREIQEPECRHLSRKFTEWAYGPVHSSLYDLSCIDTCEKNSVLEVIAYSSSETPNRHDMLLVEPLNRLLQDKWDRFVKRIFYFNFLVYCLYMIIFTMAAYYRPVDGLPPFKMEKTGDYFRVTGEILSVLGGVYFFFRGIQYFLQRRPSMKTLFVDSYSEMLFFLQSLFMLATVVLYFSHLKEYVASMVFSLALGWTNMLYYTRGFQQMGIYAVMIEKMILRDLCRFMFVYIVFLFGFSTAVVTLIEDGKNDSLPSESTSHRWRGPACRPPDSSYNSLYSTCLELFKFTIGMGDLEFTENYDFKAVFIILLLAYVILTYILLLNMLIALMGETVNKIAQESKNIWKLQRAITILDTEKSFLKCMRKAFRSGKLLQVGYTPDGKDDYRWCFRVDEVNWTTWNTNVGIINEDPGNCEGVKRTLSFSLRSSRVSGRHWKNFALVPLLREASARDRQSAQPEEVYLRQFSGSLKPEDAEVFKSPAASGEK
Peptidyl-prolyl cis-trans isomerase NIMA-interacting 1 (Homo sapiens), sequence (Q13526 whole entry, looked up): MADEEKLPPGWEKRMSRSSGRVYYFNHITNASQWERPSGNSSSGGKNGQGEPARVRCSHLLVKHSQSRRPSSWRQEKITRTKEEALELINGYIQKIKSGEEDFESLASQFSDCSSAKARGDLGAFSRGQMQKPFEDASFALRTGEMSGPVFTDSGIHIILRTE

For `CC(=O)NNC(=O)N1Cc2ccccc2Oc2ccc(Cl)cc21`, the outcome in [1] and in test [2] was inactive. Further, the Potency entry in [3], in [4], in test [5], in test [6], in test [7] and in [9] was “inactive” each time. The Potency result in [10], in test [11], in test [12], in test [13], in test [14] and in test [15] was “inactive” each time. Further, in [8], the activation is 0.562% (inactive). In addition, the viability change in test [9] is -4.76%.
Take `CCC(=O)N1CCN(C(=O)c2ccccc2)CC1`: the result in test [1], in test [2] and in [16] was inactive. The Potency result in [3], in test [4], in [5], in [6], in [7] and in test [9] was “inactive” throughout. In addition, the Potency entry in test [17], in test [10], in [11], in [12], in [13] and in [14] was “inactive” in each case. Besides, in test [15], the Potency result was “inactive”. Besides, in test [8], the activation was 1.38% (inactive). The viability change in test [9] stood at 1.55%.
For `CC(=O)O[C@H]1CC2(C)[C@@H](C[C@@H](O)[C@H]3[C@@]4(C)CC[C@@H](O)[C@@H](C)[C@@H]4CC[C@@]32C)C1=C(CCC=C(C)C)C(=O)O` (stereo partly specified), the outcome in test [1], in test [2] and in test [16] was inactive. The Potency entry in [3], in [4], in [5], in test [6], in [9] and in test [18] was “inactive” in each case. For the same molecule, the Potency result in [10], in test [11], in [12], in test [13], in test [14] and in test [15] was “inactive” in each case. Besides, the activation in test [8] was 1.06% (inactive). In addition, the viability change in [9] is -4.76%.
For the molecule `CC(N)(Cc1ccc(O)cc1)C(=O)O` (stereo unspecified), the result in test [1], in test [2] and in [16] was inactive. For the same molecule, the Potency result in test [3], in test [4], in test [5], in test [6], in test [7] and in test [9] was “inactive” throughout. Moreover, the Potency entry in test [17], in test [18], in test [11], in test [12], in test [13] and in [14] was “inactive” in each case. Besides, the Potency result in test [15] is “inactive”. For the same molecule, the viability change in [9] was determined as 11.6%.
With `COC1(C2=NCCN2)COc2ccccc2O1` (stereo unspecified), the outcome in test [1], in test [2] and in test [16] was inactive. In addition, the Potency entry in test [3], in [4], in test [5], in [7], in test [9] and in test [17] was “inactive” throughout. Further, the Potency result in [18], in test [10], in test [11], in test [12], in test [13] and in [14] was “inactive” each time. The Potency entry in test [15] is “inactive”. For the same molecule, in test [8], the activation was 1.62% (inactive). The viability change in test [9] was -0.853%.
`CNc1ncnc2c1ncn2[C@H]1C[C@H](OP(=O)(O)O)[C@@H](COP(=O)(O)O)O1`: the outcome in test [1], in test [2] and in test [16] was inactive. Further, the Potency result in test [3], in test [4], in test [5], in test [7], in test [9] and in test [17] was “inactive” throughout. Besides, the Potency entry in test [18], in test [10], in test [11], in test [12], in test [13] and in [14] was “inactive” each time. The Potency result in [15] was “inactive”. Moreover, the activation in [8] was 1.25% (inactive). Besides, the viability change in [9] is -10.4%.
For the molecule `COc1cc(CC(=O)O)ccc1O`, the result in [1], in test [2] and in test [16] was inactive. For the same molecule, the Potency result in [3], in [4], in [5], in test [6], in [9] and in test [17] was “inactive” throughout. For the same molecule, the Potency entry in [18], in test [10], in test [12], in [13], in test [14] and in test [15] was “inactive” each time. In addition, the activation in [8] is 0.125% (inactive). Further, the viability change in [9] is 3.47%.
